A short description of assay [1]: qHTS assay for small molecule agonists of the p53 signaling pathway (AID 651631; calls by dose curve; further: nearly all actives have a fitted effect of over 15% in size; further: potency means the concentration at half of the fitted maximal effect). In a few lines:
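Testing took place in human colorectal HCT-116 cells with stable p53RE-driven beta-lactamase. After 16 h of compound exposure at 37 °C, a FRET substrate was added and fluorescence recorded 2 h later.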

Assay [2] is described as follows: qHTS assay for small molecules that induce genotoxicity in human embryonic kidney cells expressing luciferase-tagged ATAD5 (AID 651632). Further: nearly all actives have a fitted effect of over 15% in size. Further: potency means the concentration at half of the fitted maximal effect. The method, boiled down:
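A rise in luciferase signal from ATAD5-tagged HEK293T cells marks genetic stress. Cells were exposed to compounds for 16 hr at 37C, 5% CO2, then luciferase was quantified after a 30 min room-temperature incubation with Amplite.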

The nature of assay [3]: qHTS assay for small molecule agonists of the p53 signaling pathway - cell viability (AID 651633; calls by dose curve; further: nearly all actives have a fitted effect of over 30% in size; further: potency means the concentration at half of the fitted maximal effect). The method, boiled down: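 p53RE-bla cells were treated with compound for 16 hours at 37 C. Cytotoxicity was then measured as CellTiter-Glo luminescence after 30 min at room temperature.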
Assay [4] is described as follows: qHTS assay for small molecules that induce genotoxicity in human embryonic kidney cells expressing luciferase-tagged ATAD5 - cell viability (AID 651634; calls by dose curve; further: nearly all actives have a fitted effect of over 25% in size; further: potency means the concentration at half of the fitted maximal effect). In a few lines:
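Cytotoxicity counter-readout: after 15.5 hr compound treatment at 37C, live-cell protease activity in ATAD5-luciferase HEK293T cells measured by CellTiter-Fluor fluorescence, 30 min development at 37C.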

Assay [5] is described as follows: qHTS assay for small molecule disruptors of the mitochondrial membrane potential - cell viability (AID 720634; calls by dose curve; further: nearly all actives have a fitted effect of over 20% in size; further: potency means the concentration at half of the fitted maximal effect). The method, boiled down:
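Cytotoxicity was quantified from ATP content by CellTiter-Glo luminescence in the same wells as the MMP dye read-out. HepG2 (2,000 cells/well) were plated overnight and exposed to compounds for 1 hr at 37 C.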

Assay [6] in a line: qHTS assay for small molecule disruptors of the mitochondrial membrane potential (AID 720635). Further: potency means the concentration at half of the fitted maximal effect. In a few lines: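 HepG2 cells exposed to compound 1 hr at 37C, then Mito-MPS dye 30 min. Ratio read of aggregate (540/590 nm) versus monomer (490/535 nm) fluorescence.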
Assay [7] in a line: qHTS assay to test for compound auto fluorescence at 590 nm (red) in HepG2 cells (AID 720674). In a few lines: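 HepG2 cells, 2,000 per well in MEM with 10% FBS, attached overnight at 37 C, then got 23 nL compound or DMSO. After 1 hr at 37 C, 5% CO2, red fluorescence was read at 540/590 nm against Rose Bengal sodium as reference.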
Assay [8] can be described thus: qHTS assay to test for compound auto fluorescence at 535 nm (green) in HepG2 cells (AID 720675).
A short description of assay [9]: qHTS assay to test for compound auto fluorescence at 590 nm (red) in HEK293 cells (AID 720679). In a few lines:
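Intensity at 540nm excitation and 590nm emission is reported as Rose Bengal sodium-equivalent autofluorescence. Measurements followed overnight exposure (37C, 5% CO2) of HEK293 cells, 2,000 per well, to 23 nL compound.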

Assay [10] can be described thus: qHTS assay to test for compound auto fluorescence at 460 nm (blue) in HEK293 cells (AID 720678). In a few lines:
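HEK293, 2,000 cells/well, 10% dialyzed FBS; attach 4-5 hr 37C; pin compound or DMSO; o/n 37C/5% CO2; fluorescence 405/460 nm; triamterene-equivalent units.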

Where “and” joins values, the source holds several entries; their conditions need not be identical. Equal values may be shown once. Inconclusive results are not listed. Calls of active or inactive are those of the source. Unless noted, the call rests on the fitted dose curve; in most records, active means well fitted curve in the direction sought with a large enough effect in the repeat runs; inconclusive means weak or mixed curves; inactive means no such curve, though single readings can be large; an effect the other way counts as inactive or inconclusive.

As for `OC[C@@H](O)[C@H](O)[C@H](O)[C@@H](O)CO`, the Potency entry in assay [1], in assay [2], in assay [3], in assay [4], in assay [5] and in [6] was “inactive” in each case. Further, the result in assay [7], in [8] and in assay [9] was inactive.

Turning to `C=C(C)C(=O)OCC(CC)(COC(=O)C(=C)C)COC(=O)C(=C)C`, the Potency result in assay [1], in [2], in assay [3], in assay [4], in [5] and in assay [6] was “inactive” each time. Moreover, the molecule was called inactive in assay [7], in assay [8] and in [9].

As for `O=C(Cl)c1c(Cl)c(Cl)c(C(=O)Cl)c(Cl)c1Cl`, the Potency entry in assay [1], in assay [2], in [3], in assay [4], in assay [5] and in assay [6] was “inactive” throughout. In assay [10], the Potency entry is “inactive”. Also, the result in assay [7], in assay [8] and in [9] was inactive.

`Nc1nc2ncc(CNc3ccc(C(=O)N[C@@H](CCC(=O)O)C(=O)O)cc3)nc2c(=O)[nH]1`: the Potency entry in [1], in assay [2], in assay [3], in assay [4], in assay [5] and in [6] was “inactive” throughout. Further, the molecule was classed as inactive in [7] and in assay [8].

Turning to `CC(=O)CCc1ccccc1`, the Potency entry in assay [1], in assay [2], in [3], in assay [4], in assay [5] and in [6] was “inactive” in each case. Moreover, the outcome in assay [7] and in assay [8] was inactive.

For the molecule `C=C1C2CCC(C2)C1(C)C` (configuration not stated), the Potency result in assay [1], in [2], in [3], in assay [4], in assay [5] and in [6] was “inactive” each time. Further, the molecule was called inactive in [7], in assay [8] and in assay [9].

For `CS(=O)(=O)c1ccc([C@@H](O)[C@@H](CO)NC(=O)C(Cl)Cl)cc1`, the Potency entry in [1], in assay [2], in assay [3], in [4], in assay [5] and in assay [10] was “inactive” throughout. In addition, the call in assay [7], in [8] and in [9] was inactive.

Take `O=C1O[C@H](CO)[C@@H](O)[C@H](O)[C@H]1O`: the Potency result in [1], in assay [2], in assay [3], in [4], in [5] and in [6] was “inactive” each time. Moreover, the Potency entry in assay [10] is “inactive”. Moreover, the molecule was called inactive in assay [7], in assay [8] and in assay [9].

For the molecule `CC1=C(CC(=O)O)c2cc(F)ccc2/C1=C\c1ccc(S(C)=O)cc1` (configuration not stated), the Potency result in [1], in assay [2], in assay [3], in assay [4], in assay [5] and in assay [10] was “inactive” in each case. Moreover, the molecule was classed as inactive in assay [7] and in assay [8].

`OC[C@@H](O)[C@@H](O)[C@H](O)[C@@H](O)CO`: the Potency entry in assay [1], in [2], in [3], in assay [4], in assay [5] and in [6] was “inactive” in each case. The Potency entry in assay [10] was “inactive”. Also, the molecule was called inactive in assay [7], in assay [8] and in [9].

Consider `NCc1cccc(CN)c1`, for which the Potency result in assay [1], in assay [2], in [3], in assay [4], in assay [5] and in assay [6] was “inactive” in each case. In assay [10], the Potency entry was “inactive”. The result in [7] and in [8] was inactive.

Turning to `CCC(C)C=O` (configuration not stated), the Potency entry in assay [1], in assay [2], in assay [3], in assay [4] and in assay [5] was “inactive” each time. Also, the molecule was called inactive in assay [7] and in assay [8].

For `C=C(C)C(=O)OCCCCCC`, the Potency entry in assay [1], in [2], in assay [3], in assay [4] and in [5] was “inactive” in each case. Further, the molecule was called inactive in [7] and in assay [8].

For the molecule `O=S(=O)(O)c1cc(S(=O)(=O)O)c2c(N=Nc3ccccc3)c(O)ccc2c1`, the Potency entry in assay [1], in assay [2], in [5] and in assay [10] was “inactive” in each case. Also, the Potency in assay [4] was 48.8 µM (active) and 61.1 µM (active). The result in assay [7] and in assay [8] was inactive.

As to `CC#C[C@]1(O)CC[C@H]2[C@@H]3CCC4=CC(=O)CCC4=C3[C@@H](c3ccc(N(C)C)cc3)C[C@@]21C`, the Potency in [1] is 21.1 µM (active) and 61.1 µM (active); in assay [3], 9.44 µM (active). For the same molecule, the Potency entry in [2] and in assay [5] was “inactive” in each case. Further, the molecule was classed as inactive in assay [7] and in assay [8].

Take `S=c1nc[nH]c2nc[nH]c12`: in [1], the Potency is 8.41 µM (active) and 5.31 µM (active). In addition, the Potency entry in [2], in [4], in assay [5] and in [6] was “inactive” each time. Further, the result in [7] and in assay [8] was inactive.

Consider `CCCCOCCO`, for which the Potency result in assay [1], in assay [2], in assay [4], in assay [5] and in assay [6] was “inactive” throughout. For the same molecule, the result in [7], in assay [8] and in assay [9] was inactive.

For `O=C(Oc1ccccc1)c1ccc(O)cc1`, the Potency result in [1], in assay [2], in assay [4] and in assay [10] was “inactive” in each case. Moreover, in [5], the Potency was 61.1 µM (active). For the same molecule, the molecule was classed as inactive in assay [7], in assay [8] and in [9].

For the molecule `Clc1ccc(Cl)c(Cl)c1Cl`, the Potency result in [1], in [2], in assay [3] and in assay [4] was “inactive” throughout. Besides, the molecule was classed as inactive in assay [7], in [8] and in assay [9].

With `CCOC(=O)/C=C\C(=O)OCC`, the Potency result in [1], in assay [2], in assay [4] and in assay [5] was “inactive” each time. The call in assay [7], in assay [8] and in assay [9] was inactive.

As to `CCCCCCCCCCCCN`, the Potency result in [1], in assay [2], in assay [5] and in [10] was “inactive” throughout. The result in [7], in assay [8] and in assay [9] was inactive.

`CC1Cc2ccccc2N1NC(=O)c1ccc(Cl)c(S(N)(=O)=O)c1` (configuration not stated): the Potency result in assay [1], in assay [2], in assay [4], in assay [5] and in assay [10] was “inactive” each time. Further, the molecule was called inactive in [7], in [8] and in [9].

Regarding `CCC(=O)O`, the Potency entry in [1], in assay [2], in [3], in assay [4] and in assay [10] was “inactive” each time. The outcome in assay [7], in [8] and in assay [9] was inactive.

Take `C=C(C)C(=O)OCCCCCCCCCCCC`: the Potency result in [1], in assay [2], in assay [4] and in assay [5] was “inactive” throughout. For the same molecule, the result in assay [7] and in [8] was inactive.

As for `O=S(=O)(O)CCS`, the Potency entry in [1], in assay [2], in assay [4], in assay [5], in [6] and in assay [10] was “inactive” throughout. For the same molecule, the molecule was called inactive in [7], in assay [8] and in assay [9].

As to `O=c1c(-c2ccc(O)cc2)coc2cc(O)ccc12`, the Potency entry in assay [1], in [3] and in [4] was “inactive” throughout. The Potency in [2] is 30.3 µM (active); in assay [6] it was 19.1 µM (active). Moreover, the outcome in assay [7] and in [8] was inactive.

As to `Cc1cc(O)c2c(c1)C(=O)c1cc(O)cc(O)c1C2=O`, the Potency in assay [1] is 10.6 µM (active); in assay [4] it was 23.8 µM (active) and 54.5 µM (active); in [5], 15 µM (active); in assay [6], 1.68 µM (active) and 545 nM (active). In addition, the Potency result in [2] and in [10] was “inactive” each time. Moreover, the result in assay [7], in assay [8] and in assay [9] was inactive.

The values above are taken from PubChem BioAssay (Tox21).
